High-throughput results: PubChem, National Center for Advancing Translational Sciences (NCATS)
IL1B secr inh = inflammasome signaling inhibition, IL-1 beta readout; THP-1 LPS/ATP IL-1B secretion, AlphaLISA, 16 h; stronger effect = lower value; activity change, % at 57.5 µM; 360,000 tested, 4.7% active; in the data active = activity change below about -50%; inconclusive = mostly about -30% to -49%
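THP-1 cells pretreated 1 hr with compounds (up to 57.5 uM final), then stimulated with LPS (250 ng/mL final) plus ATP (1.25 mM final); secreted IL-1B measured by AlphaLISA after 16 hr, decreased signal indicating inhibition.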
HepG2 tox-1 = HepG2 cytotoxicity, counter-screen for TGF-b inhibitors; HepG2 CAGA-GFP viability, ATP luminescence, 18 h; Potency, µM (series often up to 46.1 µM), hits mostly cytotoxic; 410,000 tested, 0.76% active; AID 588856
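CellTiter-Glo luminescence gave cytotoxicity after 18 hours at 37 degrees C. The cells were HepG2 CAGA-GFP in 1% FBS DMEM, stimulated with 500 pg/mL TGF-beta after compound addition. %Activity was normalised to no-cell wells (complete cell-killing) and DMSO (no toxicity), and curves were fitted and classified.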
Giardia kill = Giardia lamblia killing; activity change, % at 7.66 µM, hits read low; Giardia lamblia trophozoite viability; 340,000 tested, 0.15% active; AID 540267; in the data active = activity change below about -80%; inconclusive = between about -30% and that limit;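 also: parasites exposed to compound for two days anaerobically before the ATP read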
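Trophozoites 100 cells/well + cpd; 48 hrs, 37 deg C, anaerobic. ATPLite 1-Step added, 15-30 min RT, luminescence read (ATP-based viability).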
HT1080 IDH1KD tx = kills HT-1080 cells with IDH1 knockdown. HT-1080 IDH1 knockdown viability, ATP luminescence, 48 h. Potency, µM (titrated, usually from 46.1 µM), actives largely listed as cytotoxic. 360,000 tested, 2% active. AID 686971
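Viability of IDH1-knockdown HT-1080 fibrosarcoma cells was assessed by CellTiter-Glo after 48 h at 37 °C with titrated compound; concentration-effect curves were classified by fit quality and response size.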
HT1080-NT tox = kills 2HG-producing HT-1080-NT fibrosarcoma cells; 360,000 tested, 1.6% active; AID 686970; Potency, µM (top dose mostly 46.1 µM), actives largely listed as cytotoxic; HT-1080-NT fibrosarcoma viability, CellTiter-Glo ATP luminescence, 48 h;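 also: NT is the 2HG producing partner of a matched IDH1 knockdown line; nearly all actives have a fitted effect of over 55% in size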
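A 48-hour cytotoxicity screen used HT-1080-NT cells plated 2 hours before compound delivery. ATP-based CellTiter-Glo luminescence measured viability, normalized to DMSO and no-cell controls.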
TGFb SMAD3 inh = blocks TGF-b signaling. HepG2 CAGA-GFP TGF-b/SMAD3 reporter, GFP fluorescence, 18 h; TGF-beta stimulated, 500 pg/mL final. Potency, µM (doses to about 46.1 µM), hits mostly inhibitors. 410,000 tested, 1.2% active. AID 588855; also: nearly all actives have a fitted effect of over 65% in size
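GFP signal (ex488/em500-530) from TGF-beta-stimulated HEPG2 CAGA-GFP cells, 500 pg/mL final, 18 h at 37 degrees C in DMEM plus 1% FBS, normalized to unstimulated and DMSO-stimulated controls.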
TGFb CAGA inh = TGF-b pathway inhibition, cherry-pick retest; shares compounds with TGFb SMAD3 inh; 1,600 tested, 63% active; HepG2 CAGA-GFP TGF-b reporter, GFP fluorescence, 18 h; cells stimulated with TGF-beta, 500 pg/mL; Potency, µM (series often up to 46.1 µM), actives largely listed as inhibitors; also: nearly all actives have a fitted effect of over 65% in size
HepG2 tox-2 = HepG2 cytotoxicity, TGF-b inhibitor counterscreen; Potency, µM (series often up to 46.1 µM), actives largely listed as inhibitors; HepG2 CAGA-GFP viability, ATP luminescence, 18 h; cells stimulated with TGF-beta, 500 pg/mL; 1,600 tested, 27% active; shares compounds with TGFb SMAD3 inh; also: nearly all actives have a fitted effect of over 70% in size
CCL64 TGFb inh = orthogonal confirmation of TGF-b inhibitors in CCL64 cells. shares compounds with TGFb SMAD3 inh. CCL64 CAGA-GFP reporter, TGF-b stimulated, GFP fluorescence, 18 h. Potency, µM (highest dose often 46.1 µM), hits mostly inhibitors. 1,600 tested, 41% active. AID 720536; also: nearly all actives have a fitted effect of over 65% in size
COP TGFb inh = TGF-b inhibition validated with COP promoter; shares compounds with TGFb SMAD3 inh; AID 720537; 1,600 tested, 3% active; HepG2 COP-GFP TGF-b reporter, GFP fluorescence, 18 h; cells stimulated by added recombinant TGF-beta; Potency, µM (highest dose often 46.1 µM), usual class: inhibitors; also: nearly all actives have a fitted effect of over 70% in size
Of the large screens only hits and unclear results are named; the others gave an inactive call (follow-up assays come after a bar, where shown). Rows were chosen to be rich in hits. Some 6.5% of all compounds tested hit in one or more screens of this group. Unless noted, calls follow the shape of the dose curve; as a rule, active = well fitted curve in the direction sought with a large enough effect; inconclusive = small, poorly fitted or top-dose-only effect, or another doubt; inactive = no such curve, though single readings can be large; an effect the other way counts as inactive or inconclusive.

CCc1cccc(NC(=O)c2cn3c4c(ccc(Cl)c4c2=O)OC(C)C3)c1 (stereo unspecified)	none (no result: IL1B secr inh, Giardia kill, HT1080 IDH1KD tx, HT1080-NT tox)
COc1ccc(OC)c(S(=O)(=O)Nc2cc(Cl)cc(Cl)c2)c1	TGFb SMAD3 inh 7.9µM | TGFb CAGA inh 21µM | HepG2 tox-2 inactive | CCL64 TGFb inh inactive | COP TGFb inh inactive
O=C(C1=C[C@@H](c2ccc(C(F)(F)F)cc2)C[C@@H](OCc2ccc(CO)cc2)O1)N1CCN(Cc2ccccc2)CC1	IL1B secr inh -60.1, TGFb SMAD3 inh 14.1µM | TGFb CAGA inh 18.4µM | HepG2 tox-2 inactive | CCL64 TGFb inh inconclusive | COP TGFb inh inactive
Brc1ccc2c(c1)C(c1ccc(N3CCOCC3)cc1)=NNC(c1cccs1)=N2	none
O=C(Nc1ccc2nc3n(c(=O)c2c1)CCCCC3)c1c(F)ccc([N+](=O)[O-])c1F	IL1B secr inh -101.8, HepG2 tox-1 11.2µM, HT1080 IDH1KD tx 14.6µM, HT1080-NT tox 9.2µM, TGFb SMAD3 inh 5.01µM | TGFb CAGA inh 2.59µM | HepG2 tox-2 2.59µM | CCL64 TGFb inh 4.11µM | COP TGFb inh 8.2µM
CSc1ccc(CCNC(=O)CN2C(=O)c3cccnc3Oc3ccc(Cl)cc32)cc1	none (no result: IL1B secr inh, Giardia kill, HT1080 IDH1KD tx, HT1080-NT tox)
COc1cc(C(=O)c2cocc2C(=O)c2ccc3c(c2)OCO3)cc(OC)c1OC	HT1080 IDH1KD tx 1.64µM, HT1080-NT tox 1.3µM, TGFb SMAD3 inh inconclusive | TGFb CAGA inh inactive | HepG2 tox-2 inactive | CCL64 TGFb inh inactive | COP TGFb inh inactive
O=C(O)C(C(=O)O)=C1C2CC3CC(C2)CC1C3	HT1080-NT tox inconclusive
COc1ccc(CCNC(=O)CCCn2nc(C)c3sc4ccccc4c3c2=O)cc1OC	TGFb SMAD3 inh inconclusive (no result: IL1B secr inh, Giardia kill, HT1080 IDH1KD tx, HT1080-NT tox)
NC(=O)c1c(NC(=O)c2cc3ccccc3o2)sc2c1CCC2	HT1080 IDH1KD tx inconclusive
Cc1onc(-c2ccccc2)c1C(=O)Nc1ncc([N+](=O)[O-])s1	IL1B secr inh -66.8, Giardia kill -94.4, HT1080 IDH1KD tx inconclusive, HT1080-NT tox inconclusive, TGFb SMAD3 inh 8.91µM | TGFb CAGA inh 14.6µM | HepG2 tox-2 inconclusive | CCL64 TGFb inh 23.1µM | COP TGFb inh inactive
COc1ccc(CCNC(=O)CNS(=O)(=O)c2ccc(Cl)cc2)cc1	TGFb SMAD3 inh inconclusive | TGFb CAGA inh inactive | HepG2 tox-2 inactive | CCL64 TGFb inh inactive | COP TGFb inh inactive
Cn1cc([N+](=O)[O-])c(C(=O)Nc2ccc3nc(-c4ccccc4)[nH]c3c2)n1	HT1080 IDH1KD tx inconclusive, HT1080-NT tox inconclusive, TGFb SMAD3 inh 7.94µM | TGFb CAGA inh 6.51µM | HepG2 tox-2 inconclusive | CCL64 TGFb inh inactive | COP TGFb inh inactive
Cc1ccc(Cn2nnc3c(=O)[nH]c(C4CCN(S(=O)(=O)c5cc(C)ccc5C)CC4)nc32)cc1	HT1080 IDH1KD tx inconclusive, HT1080-NT tox inconclusive, TGFb SMAD3 inh 16µM | TGFb CAGA inh 21µM | HepG2 tox-2 inactive | CCL64 TGFb inh inconclusive | COP TGFb inh inactive
